PubChem BioAssay (Tox21)
Unmarked numbers belong to inactive results. Active and inactive are the calls of the source. The call rests on the fitted dose curve; in most records, active means well fitted curve in the direction sought with a large enough effect in the repeat runs; inconclusive means weak or mixed curves; inactive means flat fitted curve, though single readings scatter. Non-standard residues stand in square brackets, D forms with d. Residues, ends and D or L forms follow the SMILES beside them. *: point of attachment. Sta = CC(C)C[C@H](N)[C@@H](O)CC(=O)O; Isovaleryl = CC(C)CC(=O)*
On the % scale 0 is the no-effect control and ±100 the full control effect.

Assay: qHTS assay to test for compound auto fluorescence at 460 nm (blue) in HEK293 cell free culture (AID 720681)
Conditions: cell-free medium, autofluorescence 405/460 nm (blue); series mostly up to 91.3 µM
In short: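 Test compounds were pinned into cell-free culture medium (DMEM with 10% FBS) and fluorescence was read directly at Ex/Em 405/460 nm. Signals were expressed as fluorescence equivalents of triamterene, with DMSO vehicle as control.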
For Cc1ccc(N)nc1, the outcome was “inactive”. With O=C(O)Cc1c(Cl)ccc(Cl)c1Cl the outcome was “inactive”. In the case of Cc1ccccc1OCC(=O)O, the outcome is reported as “inactive”. In the case of O=C(O)Cc1ccccc1Oc1ccc(Cl)cc1Cl, the outcome is reported as “inactive”. In the case of CN(C)CCc1c[nH]c2ccc(C[C@H]3COC(=O)N3)cc12, the outcome is reported as “inactive”. In the case of O=C(c1ccccc1)c1cccc(O)c1, the outcome is reported as “inactive”. In the case of Cc1ccccc1C#N, the outcome is reported as “inactive”. With CC(C)(C)NCC(O)COc1cccc2c1CCC(=O)N2 (configuration not stated) the fluorescence, % of fluorescent control was 0.183% [at 18.6 µM]. With CCCCN(CCCC)CCCCCCN(CCCC)CCCC the outcome was “inactive”. In the case of CC[C@@]1(c2ccccc2)NC(=O)N(C)C1=O, the outcome is reported as “inactive”. With CC(=O)Oc1ccc(C(C)=O)cc1 the outcome was “inactive”. In the case of CN(C)c1cc(NC(=O)CNC(C)(C)C)c(O)c2c1C[C@H]1C[C@H]3[C@H](N(C)C)C(=O)C(C(N)=O)=C(O)[C@@]3(O)C(=O)C1=C2O, the outcome is reported as “inactive”. In the case of COC(=O)N/N=C/c1c[n+]([O-])c2ccccc2[n+]1[O-], the outcome is reported as “inactive”. In the case of C=CCn1cc[n+](C)c1, the outcome is reported as “inactive”. In the case of CCC(=O)OCCOc1ccccc1, the outcome is reported as “inactive”. For CC1=C(O)C(=O)CO1, the outcome was “inactive”. With CCCCC(CC)COC(=O)CC#N (configuration not stated) the outcome was “inactive”. With C[C@]12C=CC(=O)C=C1[C@@H](F)C[C@@H]1[C@@H]2[C@@H](O)C[C@@]2(C)[C@H]1CC[C@]2(O)C(=O)CO the outcome was “inactive”. With COC(=O)/C=C(\C)CCC=C(C)C the outcome was “inactive”. With CN(C)c1ccncc1 the outcome was “inactive”. For C/C=C/C(=O)CCCC, the outcome was “inactive”. With CCCC(=O)C(CC)Sc1ccoc1C (configuration not stated) the outcome was “inactive”. With CCCCC(CC)CCC(CC(C)C)OS(=O)(=O)O (configuration not stated) the outcome was “inactive”. In the case of O=S(=O)(O)c1cc(I)c(O)c2ncccc12, the outcome is reported as “inactive”. With COC(=O)c1c(C)cc(O)c(C)c1O the outcome was “inactive”. With CCCCCCCOC(C)=O the outcome was “inactive”. In the case of O=C[C@@H](O)[C@H](O)[C@H](O)CO, the outcome is reported as “inactive”. In the case of CCCCCC(=O)CC, the outcome is reported as “inactive”. For CC(C)CC(=O)N[C@H](C(=O)N[C@H](C(=O)N[C@@H](CC(C)C)[C@@H](O)CC(=O)N[C@@H](C)C(=O)N[C@@H](CC(C)C)[C@@H](O)CC(=O)O)C(C)C)C(C)C (Isovaleryl-VV[Sta]A[Sta]-OH), the outcome was “inactive”. For CCC(C)(C)C, the outcome was “inactive”. In the case of CCCCCCCCOCCC#N, the outcome is reported as “inactive”. In the case of Cc1ccc(O)c([N+](=O)[O-])c1, the outcome is reported as “inactive”. With CC1(C)CC(N)CC(C)(C)N1 the outcome was “inactive”. With O=C(O)P(=O)(O)O the outcome was “inactive”.

Assay: qHTS assay to test for compound auto fluorescence at 535 nm (green) in HEK293 cell free culture (AID 720682)
Conditions: cell-free medium, green autofluorescence 485/535 nm, active compounds read high; series mostly up to 91.3 µM
In short: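 Using fluorescein as calibrant, autofluorescence was quantified at 485/535 nm in cell-free DMEM containing 10% FBS after pintool addition of compound or vehicle.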
With Cc1ccc(N)nc1 the outcome was “inactive”. In the case of O=C(O)Cc1c(Cl)ccc(Cl)c1Cl, the outcome is reported as “inactive”. With Cc1ccccc1OCC(=O)O the outcome was “inactive”. In the case of O=C(O)Cc1ccccc1Oc1ccc(Cl)cc1Cl, the outcome is reported as “inactive”. With CN(C)CCc1c[nH]c2ccc(C[C@H]3COC(=O)N3)cc12 the outcome was “inactive”. For O=C(c1ccccc1)c1cccc(O)c1, the outcome was “inactive”. For Cc1ccccc1C#N, the outcome was “inactive”. Compound CC(C)(C)NCC(O)COc1cccc2c1CCC(=O)N2 (configuration not stated) has an activity change of -0.0136% [at 18.6 µM]. For CCCCN(CCCC)CCCCCCN(CCCC)CCCC, the outcome was “inactive”. In the case of CC[C@@]1(c2ccccc2)NC(=O)N(C)C1=O, the outcome is reported as “inactive”. For CC(=O)Oc1ccc(C(C)=O)cc1, the outcome was “inactive”. For CN(C)c1cc(NC(=O)CNC(C)(C)C)c(O)c2c1C[C@H]1C[C@H]3[C@H](N(C)C)C(=O)C(C(N)=O)=C(O)[C@@]3(O)C(=O)C1=C2O, the outcome was “inactive”. In the case of COC(=O)N/N=C/c1c[n+]([O-])c2ccccc2[n+]1[O-], the outcome is reported as “inactive”. In the case of C=CCn1cc[n+](C)c1, the outcome is reported as “inactive”. With CCC(=O)OCCOc1ccccc1 the outcome was “inactive”. In the case of CC1=C(O)C(=O)CO1, the outcome is reported as “inactive”. In the case of CCCCC(CC)COC(=O)CC#N (configuration not stated), the outcome is reported as “inactive”. For C[C@]12C=CC(=O)C=C1[C@@H](F)C[C@@H]1[C@@H]2[C@@H](O)C[C@@]2(C)[C@H]1CC[C@]2(O)C(=O)CO, the outcome was “inactive”. With COC(=O)/C=C(\C)CCC=C(C)C the outcome was “inactive”. In the case of CN(C)c1ccncc1, the outcome is reported as “inactive”. With C/C=C/C(=O)CCCC the outcome was “inactive”. For CCCC(=O)C(CC)Sc1ccoc1C (configuration not stated), the outcome was “inactive”. With CCCCC(CC)CCC(CC(C)C)OS(=O)(=O)O (configuration not stated) the outcome was “inactive”. In the case of O=S(=O)(O)c1cc(I)c(O)c2ncccc12, the outcome is reported as “inactive”. With COC(=O)c1c(C)cc(O)c(C)c1O the outcome was “inactive”. For CCCCCCCOC(C)=O, the outcome was “inactive”. In the case of O=C[C@@H](O)[C@H](O)[C@H](O)CO, the outcome is reported as “inactive”. For CCCCCC(=O)CC, the outcome was “inactive”. With CC(C)CC(=O)N[C@H](C(=O)N[C@H](C(=O)N[C@@H](CC(C)C)[C@@H](O)CC(=O)N[C@@H](C)C(=O)N[C@@H](CC(C)C)[C@@H](O)CC(=O)O)C(C)C)C(C)C (Isovaleryl-VV[Sta]A[Sta]-OH) the outcome was “inactive”. With CCC(C)(C)C the outcome was “inactive”. With CCCCCCCCOCCC#N the outcome was “inactive”. In the case of Cc1ccc(O)c([N+](=O)[O-])c1, the outcome is reported as “inactive”. With CC1(C)CC(N)CC(C)(C)N1 the outcome was “inactive”. With O=C(O)P(=O)(O)O the outcome was “inactive”.

Assay: qHTS assay to test for compound auto fluorescence at 590 nm (red) in HEK293 cell free culture (AID 720683)
Conditions: cell-free medium autofluorescence, Ex540/Em590 red; series mostly up to 91.3 µM
In short: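 Tox21 10K library compounds were pinned into cell-free DMEM with 10% FBS and fluorescence was read at excitation 540 nm. Activity is expressed as Rose Bengal sodium equivalency.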
In the case of Cc1ccc(N)nc1, the outcome is reported as “inactive”. In the case of O=C(O)Cc1c(Cl)ccc(Cl)c1Cl, the outcome is reported as “inactive”. In the case of Cc1ccccc1OCC(=O)O, the outcome is reported as “inactive”. With O=C(O)Cc1ccccc1Oc1ccc(Cl)cc1Cl the outcome was “inactive”. With CN(C)CCc1c[nH]c2ccc(C[C@H]3COC(=O)N3)cc12 the outcome was “inactive”. With O=C(c1ccccc1)c1cccc(O)c1 the outcome was “inactive”. With Cc1ccccc1C#N the outcome was “inactive”. With CC(C)(C)NCC(O)COc1cccc2c1CCC(=O)N2 (configuration not stated) the fluorescence, % of fluorescent control was -0.0457% [at 18.6 µM]. In the case of CCCCN(CCCC)CCCCCCN(CCCC)CCCC, the outcome is reported as “inactive”. In the case of CC[C@@]1(c2ccccc2)NC(=O)N(C)C1=O, the outcome is reported as “inactive”. For CC(=O)Oc1ccc(C(C)=O)cc1, the outcome was “inactive”. For CN(C)c1cc(NC(=O)CNC(C)(C)C)c(O)c2c1C[C@H]1C[C@H]3[C@H](N(C)C)C(=O)C(C(N)=O)=C(O)[C@@]3(O)C(=O)C1=C2O, the outcome was “inactive”. With COC(=O)N/N=C/c1c[n+]([O-])c2ccccc2[n+]1[O-] the outcome was “inactive”. With C=CCn1cc[n+](C)c1 the outcome was “inactive”. With CCC(=O)OCCOc1ccccc1 the outcome was “inactive”. For CC1=C(O)C(=O)CO1, the outcome was “inactive”. With CCCCC(CC)COC(=O)CC#N (configuration not stated) the outcome was “inactive”. In the case of C[C@]12C=CC(=O)C=C1[C@@H](F)C[C@@H]1[C@@H]2[C@@H](O)C[C@@]2(C)[C@H]1CC[C@]2(O)C(=O)CO, the outcome is reported as “inactive”. For COC(=O)/C=C(\C)CCC=C(C)C, the outcome was “inactive”. In the case of CN(C)c1ccncc1, the outcome is reported as “inactive”. In the case of C/C=C/C(=O)CCCC, the outcome is reported as “inactive”. With CCCC(=O)C(CC)Sc1ccoc1C (configuration not stated) the outcome was “inactive”. With CCCCC(CC)CCC(CC(C)C)OS(=O)(=O)O (configuration not stated) the outcome was “inactive”. In the case of O=S(=O)(O)c1cc(I)c(O)c2ncccc12, the outcome is reported as “inactive”. In the case of COC(=O)c1c(C)cc(O)c(C)c1O, the outcome is reported as “inactive”. With CCCCCCCOC(C)=O the outcome was “inactive”. With O=C[C@@H](O)[C@H](O)[C@H](O)CO the outcome was “inactive”. In the case of CCCCCC(=O)CC, the outcome is reported as “inactive”. With CC(C)CC(=O)N[C@H](C(=O)N[C@H](C(=O)N[C@@H](CC(C)C)[C@@H](O)CC(=O)N[C@@H](C)C(=O)N[C@@H](CC(C)C)[C@@H](O)CC(=O)O)C(C)C)C(C)C (Isovaleryl-VV[Sta]A[Sta]-OH) the outcome was “inactive”. For CCC(C)(C)C, the outcome was “inactive”. With CCCCCCCCOCCC#N the outcome was “inactive”. With Cc1ccc(O)c([N+](=O)[O-])c1 the outcome was “inactive”. In the case of CC1(C)CC(N)CC(C)(C)N1, the outcome is reported as “inactive”. With O=C(O)P(=O)(O)O the outcome was “inactive”.
